# According to PMC11006913:
# Positions count from the first letter of the chain named.
# Tests used:
# Assay in all cases: PBM; 200 nM protein, PBS
# Conditions in all cases: dsDNA, one strand shown
# CRX [1] = target: CRX (Homo sapiens, UniProt O43186 26-111)
# VENTX [2] = target: T1, VENTX (Homo sapiens, UniProt O95231 78-163, R121Q)
# T1 sequence: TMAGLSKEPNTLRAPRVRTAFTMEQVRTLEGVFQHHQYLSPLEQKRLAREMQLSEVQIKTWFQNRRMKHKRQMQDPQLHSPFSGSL
# SIX6 [3] = target: T2, SIX6 (Homo sapiens, UniProt O95475 114-200, L167I)
# T2 sequence: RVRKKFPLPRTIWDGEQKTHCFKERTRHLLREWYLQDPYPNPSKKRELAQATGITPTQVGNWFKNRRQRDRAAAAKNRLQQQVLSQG
# VENTX [4] = target: T3, VENTX (Homo sapiens, UniProt O95231 78-163)
# T3 sequence: T1 sequence with Q44R
# SIX6 [5] = target: T4, SIX6 (Homo sapiens, UniProt O95475 114-200, L143V)
# T4 sequence: T2 sequence with L30V, I54L
# HOXC10 [6] = target: HOXC10 (Homo sapiens, UniProt Q9NYD6 254-340)
# Chain of HOXC10 (Homo sapiens, UniProt Q9NYD6 254-340) (Q9NYD6 254-340): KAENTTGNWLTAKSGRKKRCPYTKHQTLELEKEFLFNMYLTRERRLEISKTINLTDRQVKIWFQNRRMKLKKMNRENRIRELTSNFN
# SIX6 [7] = target: T5, SIX6 (Homo sapiens, UniProt O95475 114-200, H141N)
# T5 sequence: T2 sequence with H28N, I54L
# SIX6 [8] = target: T6, SIX6 (Homo sapiens, UniProt O95475 114-200, T165P)
# T6 sequence: T2 sequence with T52P, I54L
# VENTX [9] = target: T7, VENTX (Homo sapiens, UniProt O95231 78-163, Y115F)
# T7 sequence: T1 sequence with Y38F, Q44R
# SIX6 [10] = target: T8, SIX6 (Homo sapiens, UniProt O95475 114-200, L167M)
# T8 sequence: T2 sequence with I54M
# SIX6 [11] = target: T9, SIX6 (Homo sapiens, UniProt O95475 114-200, L143M)
# T9 sequence: T2 sequence with L30M, I54L
# SIX6 [12] = target: T10, SIX6 (Homo sapiens, UniProt O95475 114-200, L143I)
# T10 sequence: T2 sequence with L30I, I54L
# SIX6 [13] = target: T11, SIX6 (Homo sapiens, UniProt O95475 114-200, T165G)
# T11 sequence: T2 sequence with T52G, I54L
# SIX6 [14] = target: T12, SIX6 (Homo sapiens, UniProt O95475 114-200, T139Q)
# T12 sequence: T2 sequence with T26Q, I54L
# CRX [15] = target: CRX (Homo sapiens, UniProt O43186 26-111, E42D)
# Chain of CRX (Homo sapiens, UniProt O43186 26-111, E42D) (O43186 26-111 E42D): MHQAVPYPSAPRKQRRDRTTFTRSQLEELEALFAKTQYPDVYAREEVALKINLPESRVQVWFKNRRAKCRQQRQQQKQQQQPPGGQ
# MSX2 [16] = target: MSX2 (Homo sapiens, UniProt P35548 130-214, R199I)
# Chain of MSX2 (Homo sapiens, UniProt P35548 130-214, R199I) (P35548 130-214 R199I): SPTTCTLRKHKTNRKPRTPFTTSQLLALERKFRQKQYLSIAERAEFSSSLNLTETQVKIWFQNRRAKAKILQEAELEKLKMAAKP
# SIX6 [17] = target: T13, SIX6 (Homo sapiens, UniProt O95475 114-200, T165A)
# T13 sequence: T2 sequence with T52A, I54L
# HOXC10 [18] = target: HOXC10 (Homo sapiens, UniProt Q9NYD6 254-340, K271E)
# Chain of HOXC10 (Homo sapiens, UniProt Q9NYD6 254-340, K271E) (Q9NYD6 254-340 K271E): as the sequence (Q9NYD6 254-340) above, with K18E counted along it
# MSX2 [19] = target: MSX2 (Homo sapiens, UniProt P35548 130-214)
# Chain of MSX2 (Homo sapiens, UniProt P35548 130-214) (P35548 130-214): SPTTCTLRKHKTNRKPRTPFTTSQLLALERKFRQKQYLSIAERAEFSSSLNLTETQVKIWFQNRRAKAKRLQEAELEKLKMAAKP
# SIX6 [20] = target: T14, SIX6 (Homo sapiens, UniProt O95475 114-200, L167V)
# T14 sequence: T2 sequence with I54V
# SIX6 [21] = target: T15, SIX6 (Homo sapiens, UniProt O95475 114-200)
# T15 sequence: T2 sequence with I54L
# SIX6 [22] = target: T16, SIX6 (Homo sapiens, UniProt O95475 114-200, T165I)
# T16 sequence: T2 sequence with T52I, I54L
# MSX2 [23] = target: MSX2 (Homo sapiens, UniProt P35548 130-214, F161Y)
# Chain of MSX2 (Homo sapiens, UniProt P35548 130-214, F161Y) (P35548 130-214 F161Y): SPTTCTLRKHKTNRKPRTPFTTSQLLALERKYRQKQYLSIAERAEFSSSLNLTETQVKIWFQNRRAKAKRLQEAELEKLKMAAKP
# CRX [24] = target: CRX (Homo sapiens, UniProt O43186 26-111, R41L)
# Chain of CRX (Homo sapiens, UniProt O43186 26-111, R41L) (O43186 26-111 R41L): as the sequence (O43186 26-111 E42D) above, with R16L, D17E counted along it
# HOXC9 [25] = target: HOXC9 (Homo sapiens, UniProt P31274 178-260, K195R)
# Chain of HOXC9 (Homo sapiens, UniProt P31274 178-260, K195R) (P31274 178-260 K195R): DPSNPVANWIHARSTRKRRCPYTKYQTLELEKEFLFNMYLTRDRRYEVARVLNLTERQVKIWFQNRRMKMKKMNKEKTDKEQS
# HOXC9 [26] = target: HOXC9 (Homo sapiens, UniProt P31274 178-260)
# Chain of HOXC9 (Homo sapiens, UniProt P31274 178-260) (P31274 178-260): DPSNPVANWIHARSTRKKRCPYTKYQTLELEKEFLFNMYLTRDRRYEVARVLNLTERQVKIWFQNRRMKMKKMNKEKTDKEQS
# HOXC9 [27] = target: HOXC9 (Homo sapiens, UniProt P31274 178-260, R193K)
# Chain of HOXC9 (Homo sapiens, UniProt P31274 178-260, R193K) (P31274 178-260 R193K): as the sequence (P31274 178-260) above, with R16K counted along it
# HOXC9 [28] = target: HOXC9 (Homo sapiens, UniProt P31274 178-260, R222W)
# Chain of HOXC9 (Homo sapiens, UniProt P31274 178-260, R222W) (P31274 178-260 R222W): as the sequence (P31274 178-260) above, with R45W counted along it
# VAX1 [29] = target: VAX1 (Homo sapiens, UniProt Q5SQQ9 86-172)
# Chain of VAX1 (Homo sapiens, UniProt Q5SQQ9 86-172) (Q5SQQ9 86-172): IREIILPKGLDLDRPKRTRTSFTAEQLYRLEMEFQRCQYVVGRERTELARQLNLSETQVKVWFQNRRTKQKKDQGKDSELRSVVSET
# VAX1 [30] = target: VAX1 (Homo sapiens, UniProt Q5SQQ9 86-172, T142I)
# Chain of VAX1 (Homo sapiens, UniProt Q5SQQ9 86-172, T142I) (Q5SQQ9 86-172 T142I): as the sequence (Q5SQQ9 86-172) above, with T57I counted along it
# VAX1 [31] = target: VAX1 (Homo sapiens, UniProt Q5SQQ9 86-172, K157R)
# Chain of VAX1 (Homo sapiens, UniProt Q5SQQ9 86-172, K157R) (Q5SQQ9 86-172 K157R): as the sequence (Q5SQQ9 86-172) above, with K72R counted along it
# ALX1 [32] = target: ALX1 (Homo sapiens, UniProt Q15699 118-204, L144V)
# Chain of ALX1 (Homo sapiens, UniProt Q15699 118-204, L144V) (Q15699 118-204 L144V): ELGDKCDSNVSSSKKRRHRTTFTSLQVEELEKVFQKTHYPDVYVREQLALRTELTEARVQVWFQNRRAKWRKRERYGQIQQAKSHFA
# ALX1 [33] = target: ALX1 (Homo sapiens, UniProt Q15699 118-204, L144R)
# Chain of ALX1 (Homo sapiens, UniProt Q15699 118-204, L144R) (Q15699 118-204 L144R): as the sequence (Q15699 118-204 L144V) above, with V27R counted along it
# ALX1 [34] = target: ALX1 (Homo sapiens, UniProt Q15699 118-204)
# Chain of ALX1 (Homo sapiens, UniProt Q15699 118-204) (Q15699 118-204): as the sequence (Q15699 118-204 L144V) above, with V27L counted along it
# Chain of CRX (Homo sapiens, UniProt O43186 26-111) (O43186 26-111): as the sequence (O43186 26-111 E42D) above, with D17E counted along it
sequence,measurement,setting,value
CTGCTGGC,binding signal,CRX [1],"8.31 upbm affinity estimate (log intensity, higher = more binding, comparable within an allelic series)"
same,binding signal,VENTX [2],"7.75 upbm affinity estimate (log intensity, higher = more binding, comparable within an allelic series)"
same,binding signal,SIX6 [3],"8.86 upbm affinity estimate (log intensity, higher = more binding, comparable within an allelic series)"
same,binding signal,VENTX [4],"7.86 upbm affinity estimate (log intensity, higher = more binding, comparable within an allelic series)"
same,binding signal,SIX6 [5],"8.74 upbm affinity estimate (log intensity, higher = more binding, comparable within an allelic series)"
same,binding signal,HOXC10 [6],"9.92 upbm affinity estimate (log intensity, higher = more binding, comparable within an allelic series)"
same,binding signal,SIX6 [7],"8.87 upbm affinity estimate (log intensity, higher = more binding, comparable within an allelic series)"
same,binding signal,SIX6 [8],"8.81 upbm affinity estimate (log intensity, higher = more binding, comparable within an allelic series)"
same,binding signal,VENTX [9],"7.71 upbm affinity estimate (log intensity, higher = more binding, comparable within an allelic series)"
same,binding signal,SIX6 [10],"8.92 upbm affinity estimate (log intensity, higher = more binding, comparable within an allelic series)"
same,binding signal,SIX6 [11],"8.85 upbm affinity estimate (log intensity, higher = more binding, comparable within an allelic series)"
same,binding signal,SIX6 [12],"8.83 upbm affinity estimate (log intensity, higher = more binding, comparable within an allelic series)"
same,binding signal,SIX6 [13],"8.91 upbm affinity estimate (log intensity, higher = more binding, comparable within an allelic series)"
same,binding signal,SIX6 [14],"8.84 upbm affinity estimate (log intensity, higher = more binding, comparable within an allelic series)"
same,binding signal,CRX [15],"8.3 upbm affinity estimate (log intensity, higher = more binding, comparable within an allelic series)"
same,binding signal,MSX2 [16],"9.25 upbm affinity estimate (log intensity, higher = more binding, comparable within an allelic series)"
same,binding signal,SIX6 [17],"8.81 upbm affinity estimate (log intensity, higher = more binding, comparable within an allelic series)"
same,binding signal,HOXC10 [18],"9.97 upbm affinity estimate (log intensity, higher = more binding, comparable within an allelic series)"
same,binding signal,MSX2 [19],"9.22 upbm affinity estimate (log intensity, higher = more binding, comparable within an allelic series)"
same,binding signal,SIX6 [20],"8.93 upbm affinity estimate (log intensity, higher = more binding, comparable within an allelic series)"
same,binding signal,SIX6 [21],"8.83 upbm affinity estimate (log intensity, higher = more binding, comparable within an allelic series)"
same,binding signal,SIX6 [22],"8.82 upbm affinity estimate (log intensity, higher = more binding, comparable within an allelic series)"
same,binding signal,MSX2 [23],"9.31 upbm affinity estimate (log intensity, higher = more binding, comparable within an allelic series)"
same,binding signal,CRX [24],"8.2 upbm affinity estimate (log intensity, higher = more binding, comparable within an allelic series)"
ACCAGCCC,binding signal,CRX [1],"8.23 upbm affinity estimate (log intensity, higher = more binding, comparable within an allelic series)"
same,binding signal,HOXC9 [25],"9.73 upbm affinity estimate (log intensity, higher = more binding, comparable within an allelic series)"
same,binding signal,CRX [15],"8.32 upbm affinity estimate (log intensity, higher = more binding, comparable within an allelic series)"
same,binding signal,HOXC9 [26],"9.8 upbm affinity estimate (log intensity, higher = more binding, comparable within an allelic series)"
same,binding signal,HOXC9 [27],"9.71 upbm affinity estimate (log intensity, higher = more binding, comparable within an allelic series)"
same,binding signal,HOXC9 [28],"9.62 upbm affinity estimate (log intensity, higher = more binding, comparable within an allelic series)"
same,binding signal,CRX [24],"8.17 upbm affinity estimate (log intensity, higher = more binding, comparable within an allelic series)"
ACAGATTA,binding signal,CRX [1],"12.8 upbm affinity estimate (log intensity, higher = more binding, comparable within an allelic series)"
same,binding signal,VENTX [2],"10.5 upbm affinity estimate (log intensity, higher = more binding, comparable within an allelic series)"
same,binding signal,VENTX [9],"10.5 upbm affinity estimate (log intensity, higher = more binding, comparable within an allelic series)"
same,binding signal,CRX [15],"12.7 upbm affinity estimate (log intensity, higher = more binding, comparable within an allelic series)"
same,binding signal,VAX1 [29],"10 upbm affinity estimate (log intensity, higher = more binding, comparable within an allelic series)"
same,binding signal,VAX1 [30],"9.28 upbm affinity estimate (log intensity, higher = more binding, comparable within an allelic series)"
same,binding signal,CRX [24],"12.6 upbm affinity estimate (log intensity, higher = more binding, comparable within an allelic series)"
same,binding signal,VAX1 [31],"9.72 upbm affinity estimate (log intensity, higher = more binding, comparable within an allelic series)"
GACGCGTC,binding signal,CRX [1],"8.63 upbm affinity estimate (log intensity, higher = more binding, comparable within an allelic series)"
same,binding signal,HOXC9 [25],"9.76 upbm affinity estimate (log intensity, higher = more binding, comparable within an allelic series)"
same,binding signal,CRX [15],"8.54 upbm affinity estimate (log intensity, higher = more binding, comparable within an allelic series)"
same,binding signal,HOXC9 [26],"9.79 upbm affinity estimate (log intensity, higher = more binding, comparable within an allelic series)"
same,binding signal,ALX1 [32],"6.58 upbm affinity estimate (log intensity, higher = more binding, comparable within an allelic series)"
same,binding signal,HOXC9 [27],"9.46 upbm affinity estimate (log intensity, higher = more binding, comparable within an allelic series)"
same,binding signal,ALX1 [33],"6.43 upbm affinity estimate (log intensity, higher = more binding, comparable within an allelic series)"
same,binding signal,HOXC9 [28],"9.62 upbm affinity estimate (log intensity, higher = more binding, comparable within an allelic series)"
same,binding signal,CRX [24],"8.22 upbm affinity estimate (log intensity, higher = more binding, comparable within an allelic series)"
same,binding signal,ALX1 [34],"6.73 upbm affinity estimate (log intensity, higher = more binding, comparable within an allelic series)"
